We go through 17 molecules from PubChem BioAssay.

A number with no mark means an inactive call. Active and inactive are the calls of the source. Unless noted, no stated cut-off is given here; in the data, active means inhibition above about 44%; inactive means the rest.

Experiment [1] can be described thus: StAR promoter reporter inhibitors, counter-screen for LRH-1 inverse agonist project, cell-based, luminescence, high throughput (AID 651611; in the data active means inhibition above about 28%). Conditions: StAR promoter luciferase reporter counterscreen, at 3.6 µM, stronger effect = higher value. A general note: A counterscreen serves to expose hits that act by an unwanted route or on another target.
Experiment [2] concerns the target Nuclear receptor subfamily 5 group A member 2 (Homo sapiens) (UniProt O00482). In words: LRH-1 (NR5A2) inverse agonists, retest, confirmation, cell-based, luminescence (AID 651613; in the data active means inhibition above about 42%;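 further: HEK293T cells co-transfected with LRH-1 and StAR promoter luciferase reporter; 0% = vehicle wells and 100% = parental cells lacking receptor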). Conditions: cell-based LRH-1 luciferase reporter, inverse agonism; at 3.6 µM; stronger effect = higher value. For orientation: Reporter assays use an easily measured gene product as a stand-in for the process of interest.

The target in experiment [3] is Steroidogenic factor 1 (Homo sapiens) (UniProt Q13285). In words: SF1 (NR5A1) inverse agonists, counter-screen for LRH-1 inverse agonist project, cell-based, luminescence, high throughput (AID 651614).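 Further: cells cotransfected with StAR promoter reporter and SF1 expression vector; 0% = vehicle on cells with receptor and 100% = vehicle on cells lacking receptor.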 The note with it: cell-based SF1 luciferase reporter, at 3.6 µM, stronger effect = higher value.
The nature of experiment [4]: VP16 transactivation reporter inhibitors, counter-screen for LRH-1 inverse agonist project, cell-based, luminescence, high throughput (AID 651615; in the data active means inhibition above about 33%). Conditions: Gal4-VP16 luciferase reporter cells, at 3.6 µM, stronger effect = higher value.

Chain of Nuclear receptor subfamily 5 group A member 2 (Homo sapiens) (O00482 whole entry, looked up): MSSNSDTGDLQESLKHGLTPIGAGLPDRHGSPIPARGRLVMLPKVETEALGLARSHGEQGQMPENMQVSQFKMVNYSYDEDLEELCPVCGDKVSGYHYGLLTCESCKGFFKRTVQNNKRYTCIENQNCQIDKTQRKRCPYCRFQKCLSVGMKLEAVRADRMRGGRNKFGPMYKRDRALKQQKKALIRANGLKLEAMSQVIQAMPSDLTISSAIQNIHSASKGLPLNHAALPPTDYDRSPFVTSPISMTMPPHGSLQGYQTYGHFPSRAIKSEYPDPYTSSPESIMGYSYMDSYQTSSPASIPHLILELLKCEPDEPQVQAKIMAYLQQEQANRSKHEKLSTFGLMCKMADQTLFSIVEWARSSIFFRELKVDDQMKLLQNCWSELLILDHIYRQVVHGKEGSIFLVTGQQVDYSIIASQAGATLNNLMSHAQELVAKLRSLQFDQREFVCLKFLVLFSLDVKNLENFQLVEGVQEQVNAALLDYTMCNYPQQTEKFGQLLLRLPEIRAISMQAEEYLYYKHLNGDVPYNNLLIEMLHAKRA
Chain of Steroidogenic factor 1 (Homo sapiens) (Q13285 whole entry, looked up, the tested form may be a part): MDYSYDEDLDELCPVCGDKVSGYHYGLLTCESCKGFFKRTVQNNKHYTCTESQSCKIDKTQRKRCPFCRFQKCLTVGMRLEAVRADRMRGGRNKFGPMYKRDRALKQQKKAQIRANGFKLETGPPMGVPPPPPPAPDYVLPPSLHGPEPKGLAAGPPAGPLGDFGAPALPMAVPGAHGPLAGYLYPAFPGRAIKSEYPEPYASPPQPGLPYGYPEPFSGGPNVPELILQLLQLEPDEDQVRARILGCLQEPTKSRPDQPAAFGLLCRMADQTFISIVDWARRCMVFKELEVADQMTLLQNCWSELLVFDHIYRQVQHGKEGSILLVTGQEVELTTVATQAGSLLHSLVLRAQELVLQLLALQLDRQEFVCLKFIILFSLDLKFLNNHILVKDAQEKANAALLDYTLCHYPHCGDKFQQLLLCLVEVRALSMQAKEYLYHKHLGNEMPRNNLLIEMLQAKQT

The inhibition is the change of the read-out against control, counted positive when it falls. `Cc1cc(C)nc(N/N=C/c2ccc([N+](=O)[O-])o2)n1`: the inhibition was 8.46% in experiment [1], 57.7% (active) in experiment [2], 42.5% in experiment [3] and -4.48% in experiment [4].

Take `Cc1c([N+](=O)[O-])cc(C(=O)Nc2ccc(Cc3ccncc3)cc2)cc1[N+](=O)[O-]`: the inhibition in experiment [1] was 7.17%; in experiment [2], 48.7% (active); in experiment [3], 45% (active); in experiment [4], -0.27%.

`CCOC(=O)CC1CCCCN1C(=O)c1cc(COc2cccc3cnccc23)on1` (stereo not drawn): the inhibition is 39% (active) in experiment [1], 58.9% (active) in experiment [2], 62.1% (active) in experiment [3] and 61.4% (active) in experiment [4].

As to `Cc1ccc(S(=O)(=O)Oc2ccccc2/C=N/NC(N)=S)cc1`, the inhibition in experiment [1] was 42.5% (active); in experiment [2], 70.6% (active); in experiment [3], 66.8% (active); in experiment [4] it was 47.2% (active).

`C/C(=N\Nc1nc2ccccc2[nH]1)c1ccccn1`: the inhibition was 71.4% (active) in experiment [1], 83.1% (active) in experiment [2], 73.9% (active) in experiment [3] and 2.13% in experiment [4].

As for `NC(=O)c1oc2ccccc2c1NC(=O)c1ccc([N+](=O)[O-])o1`, the inhibition was 23.2% in experiment [1], 67.6% (active) in experiment [2], 69.1% (active) in experiment [3] and -9.15% in experiment [4].

For `Cc1cc(-n2c(C)cc(C(=O)CSc3ncnc4ccccc34)c2C)no1`, the inhibition in experiment [1] was 8.06%; in experiment [2] it was 67.2% (active); in experiment [3] it was 61.3% (active); in experiment [4], 36.9% (active).

Take `O=C(Nc1ccc2c(c1)CCCN2C(=O)c1ccco1)c1cc([N+](=O)[O-])ccc1Cl`: the inhibition is 51.9% (active) in experiment [1], 39.3% in experiment [2], 59.1% (active) in experiment [3] and 33.9% (active) in experiment [4].

On to `COc1ccc(OCCNC(=O)c2ccccc2OCC(=O)Nc2ccc(NC(C)=O)cc2)cc1`, for which the inhibition in experiment [1] is 16%; in experiment [2] it was 49.8% (active); in experiment [3], 52.4% (active); in experiment [4], 0%.

For the molecule `Cc1ccc(NC(=O)COC(=O)C(NS(=O)(=O)c2ccc(Cl)cc2)C(C)O)cc1C` (stereo not drawn), the inhibition is 2.25% in experiment [1], 61.8% (active) in experiment [2], 43.2% (active) in experiment [3] and -7.53% in experiment [4].

On to `O=C(Nc1c(F)cccc1F)c1cnc(N2CCN(c3ccccn3)CC2)c2ccccc12`, for which the inhibition in experiment [1] was 41.4% (active); in experiment [2], 41%; in experiment [3] it was 35.2%; in experiment [4], 17.4%.

With `Cc1cc(C(=O)CSc2nnnn2-c2ccccc2)c(C)n1-c1ccc2c(c1)OCO2`, the inhibition was 0.11% in experiment [1], 42.3% (active) in experiment [2], 28.5% in experiment [3] and 27.6% in experiment [4].

On to `COc1ccc(C2=Nn3c(nnc3-c3ccncc3)SC2)cc1OC`, for which the inhibition in experiment [1] is 24.5%; in experiment [2], 48% (active); in experiment [3] it was 39.6%; in experiment [4], -2.76%.

As for `COc1ccccc1Cc1c(-c2ccc(OC)c(OC)c2)nc2c3ccccc3ccn12`, the inhibition in experiment [1] is 8.86%; in experiment [2], 40.2%; in experiment [3] it was 32%; in experiment [4] it was -1.36%.

On to `CN1CCN(c2nc(-c3ccccc3O)nc3ccccc23)CC1`, for which the inhibition in experiment [1] is 5.26%; in experiment [2], 42% (active); in experiment [3], 26.3%; in experiment [4], 39.5% (active).

`O=C(Cn1cc(COc2ccc(C(=O)c3ccccc3)cc2)nn1)c1ccc(O)cc1`: the inhibition in experiment [1] was 25.8%; in experiment [2], 47.4% (active); in experiment [3], 57% (active); in experiment [4], 59.6% (active).

Turning to `COC(=O)c1ccc(N2CCCCC2)c(NC(=O)c2ccco2)c1`, the inhibition was 9.72% in experiment [1], 55.3% (active) in experiment [2], 61.5% (active) in experiment [3] and 4.64% in experiment [4].
